According to PubChem BioAssay (Tox21):
Inconclusive results are not listed. Activity calls are given as the source filed them. The call rests on the fitted dose curve; in most records, active means well fitted curve in the direction sought with a large enough effect in the repeat runs; inconclusive means weak or mixed curves; inactive means no such curve, though single readings can be large; an effect the other way counts as inactive or inconclusive.

What was measured:
[1] = qHTS RealTime-Glo MT Cell Viability Assay in HepG2 cells - 40 hour (AID 1224870); conditions: RealTime-Glo luminescence; series mostly up to 76.8 µM; further: nearly all actives have a fitted effect of over 50% in size
Method in brief: (§1)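 HepG2 cells mixed with RealTime-Glo MT reagents (NanoLuc plus cell-permeant prosubstrate) were seeded at 600 cells/well, incubated 5 h at 37 C/5% CO2, then pinned with compounds in DMSO; nonlytic luminescence tracked viability during 40 h treatment.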

[2] = A CellTox Green Cytotoxicity Assay to monitor cytotoxicity in HEK293 cells - 40 hour (AID 1224871); conditions: CellTox Green fluorescence; series mostly up to 76.8 µM; further: nearly all actives have a fitted effect of over 45% in size
Method in brief: (§2)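 Read-out: fluorescence of a cell-impermeant cyanine dye staining DNA of dead cells, proportional to cytotoxicity. HEK293, 600 cells/well with reagent, compound (23 nL DMSO) added after 5 h; reads at 0, 8, 16, 24, 32, 40 h.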

[3] = qHTS RealTime-Glo MT Cell Viability Assay in HEK293 cells - 16 hour (AID 1224872); conditions: RealTime-Glo luminescence; series mostly up to 76.8 µM; further: top concentration of the series differs between compounds; nearly all actives have a fitted effect of over 50% in size
Method in brief: (§3)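 Viability tracked continuously by luminescence as live cells reduce a prosubstrate for NanoLuc; HEK293 cells preincubated 5 h, compound-treated at 37 C, and read at 0, 8, 16, 24, 32 and 40 h.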

[4] = qHTS RealTime-Glo MT Cell Viability Assay in HepG2 cells - 8 hour (AID 1224873); conditions: RealTime-Glo luminescence; series mostly up to 76.8 µM; further: nearly all actives have a fitted effect of over 55% in size
Method in brief: as §1

[5] = A CellTox Green Cytotoxicity Assay to monitor cytotoxicity in HEK293 cells - 24 hour (AID 1224875); conditions: CellTox Green fluorescence; series mostly up to 76.8 µM; further: nearly all actives have a fitted effect of over 45% in size
Method in brief: as §2

[6] = A CellTox Green Cytotoxicity Assay to monitor cytotoxicity in HepG2 cells - 16 hour (AID 1224876); conditions: CellTox Green fluorescence; series mostly up to 76.8 µM; further: nearly all actives have a fitted effect of over 45% in size
Method in brief: (§4)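 HepG2, 600 cells/well premixed w/ CellTox Green; 5 h settle, 37 C/5% CO2; pintool cpd add (DMSO); 37 C, 40 h; fluorescence read at 0, 8, 16, 24, 32, 40 h.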

[7] = qHTS RealTime-Glo MT Cell Viability Assay in HepG2 cells - 32 hour (AID 1224877); conditions: RealTime-Glo luminescence; series mostly up to 76.8 µM; further: nearly all actives have a fitted effect of over 55% in size
Method in brief: (§5)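 Viability was tracked continuously by NanoLuc luminescence from prosubstrate reduced by living HepG2 cells, at successive time points over 40 h of compound exposure. Cells with reagent were preincubated 5 h at 37 °C before compound addition.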

[8] = A CellTox Green Cytotoxicity Assay to monitor cytotoxicity in HepG2 cells - 24 hour (AID 1224878); conditions: CellTox Green fluorescence; series mostly up to 76.8 µM; further: nearly all actives have a fitted effect of over 45% in size
Method in brief: as §4

[9] = A CellTox Green Cytotoxicity Assay to monitor cytotoxicity in HepG2 cells - 40 hour (AID 1224879); conditions: CellTox Green fluorescence; series mostly up to 76.8 µM; further: nearly all actives have a fitted effect of over 40% in size
Method in brief: as §4

[10] = qHTS RealTime-Glo MT Cell Viability Assay in HEK293 cells - 0 hour (AID 1224880); conditions: RealTime-Glo luminescence; series mostly up to 76.8 µM
Method in brief: (§6)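 Luminescence readout at each listed time point; HEK293, 600 cells/well, RealTime-Glo MT reagent added with cells; compounds pinned (23 nL in DMSO) after 5 h at 37 C; continuous culture at 37 C.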

[11] = A CellTox Green Cytotoxicity Assay to monitor cytotoxicity in HEK293 cells - 32 hour (AID 1224881); conditions: CellTox Green fluorescence; series mostly up to 76.8 µM; further: nearly all actives have a fitted effect of over 40% in size
Method in brief: as §2

[12] = A CellTox Green Cytotoxicity Assay to monitor cytotoxicity in HepG2 cells - 0 hour (AID 1224882); conditions: CellTox Green fluorescence; series mostly up to 76.8 µM; further: nearly all actives have a fitted effect of over 35% in size
Method in brief: as §4

[13] = A CellTox Green Cytotoxicity Assay to monitor cytotoxicity in HepG2 cells - 32 hour (AID 1224883); conditions: CellTox Green fluorescence; series mostly up to 76.8 µM; further: nearly all actives have a fitted effect of over 50% in size
Method in brief: as §4

[14] = A CellTox Green Cytotoxicity Assay to monitor cytotoxicity in HEK293 cells - 8 hour (AID 1224884); conditions: CellTox Green fluorescence; series mostly up to 76.8 µM; further: nearly all actives have a fitted effect of over 35% in size
Method in brief: as §2

[15] = qHTS RealTime-Glo MT Cell Viability Assay in HepG2 cells - 16 hour (AID 1224885); conditions: RealTime-Glo luminescence; series mostly up to 76.8 µM; further: nearly all actives have a fitted effect of over 50% in size
Method in brief: as §5

[16] = qHTS RealTime-Glo MT Cell Viability Assay in HEK293 cells - 8 hour (AID 1224887); conditions: RealTime-Glo luminescence; series mostly up to 76.8 µM
Method in brief: as §6

[17] = A CellTox Green Cytotoxicity Assay to monitor cytotoxicity in HEK293 cells - 16 hour (AID 1224888); conditions: CellTox Green fluorescence; series mostly up to 76.8 µM; further: nearly all actives have a fitted effect of over 35% in size
Method in brief: as §2

[18] = qHTS RealTime-Glo MT Cell Viability Assay in HepG2 cells - 0 hour (AID 1224889); conditions: RealTime-Glo luminescence; series mostly up to 76.8 µM; further: nearly all actives have a fitted effect of over 50% in size
Method in brief: as §5

[19] = qHTS RealTime-Glo MT Cell Viability Assay in HEK293 cells - 40 hour (AID 1224874); conditions: RealTime-Glo luminescence; max response: stronger effect = lower value; further: nearly all actives have a fitted effect of over 50% in size
Method in brief: as §6

[20] = qHTS RealTime-Glo MT Cell Viability Assay in HEK293 cells - 24 hour (AID 1224886); conditions: RealTime-Glo luminescence; series mostly up to 76.8 µM
Method in brief: as §3
On the % scale 0 is the no-effect control and ±100 the full control effect.

Cc1c(C)n(CCN(C)C)c2ccc(C(=O)OCCN(C)C)cc12
inactive: Potency [1] | Potency [2] | Potency [3] | outcome [4] | Potency [5] | Potency [6] | Potency [7] | Potency [8] | Potency [9] | outcome [10] | Potency [11] | Potency [12] | Potency [13] | Potency [14] | outcome [15] | Potency [16] | Potency [17] | Potency [18]

CC(=O)NC(Cc1ccccc1)C(=O)O (centres undefined)
inactive: Potency [1] | Potency [2] | Potency [3] | max response [19] 5.56% | Potency [5] | Potency [6] | Potency [7] | Potency [8] | Potency [9] | outcome [10] | Potency [11] | Potency [12] | Potency [13] | Potency [14] | outcome [15] | Potency [20] | Potency [16] | Potency [17] | Potency [18]

CC(=O)N[C@@H](CCC(N)=O)C(=O)O
inactive: Potency [1] | Potency [2] | Potency [3] | max response [19] -1.52% | Potency [5] | Potency [6] | Potency [7] | Potency [8] | Potency [9] | Potency [11] | Potency [12] | Potency [13] | Potency [14] | outcome [15] | Potency [20] | Potency [16] | Potency [17]

CCCc1ccccc1O
inactive: Potency [1] | Potency [2] | Potency [3] | outcome [4] | Potency [6] | Potency [8] | Potency [9] | Potency [11] | Potency [12] | Potency [13] | Potency [14] | outcome [15] | Potency [20] | Potency [16] | Potency [17]

Cc1c(F)cc2c(=O)c(C(=O)O)cn3c2c1CCC3C (centres undefined)
inactive: Potency [1] | Potency [2] | Potency [3] | outcome [4] | Potency [5] | Potency [6] | Potency [7] | Potency [8] | Potency [9] | outcome [10] | Potency [11] | Potency [12] | Potency [13] | Potency [14] | Potency [20] | Potency [16] | Potency [17] | Potency [18]

CCCCNc1ccccc1
inactive: Potency [1] | Potency [2] | Potency [3] | outcome [4] | Potency [5] | Potency [6] | Potency [7] | Potency [8] | Potency [9] | outcome [10] | Potency [11] | Potency [12] | Potency [13] | Potency [14] | Potency [20] | Potency [16] | Potency [17] | Potency [18]

C=C(C)C(=O)OCCC(C)OC(=O)C(=C)C (centres undefined)
inactive: Potency [1] | Potency [2] | Potency [3] | outcome [4] | Potency [5] | Potency [6] | Potency [7] | Potency [8] | Potency [9] | outcome [10] | Potency [11] | Potency [13] | Potency [14] | outcome [15] | Potency [20] | Potency [16] | Potency [17] | Potency [18]

O=C(O)c1ccc[n+]([O-])c1
inactive: Potency [1] | Potency [2] | Potency [3] | max response [19] 8.34% | Potency [5] | Potency [6] | Potency [7] | Potency [8] | Potency [9] | Potency [11] | Potency [12] | Potency [13] | Potency [14] | outcome [15] | Potency [20] | Potency [16] | Potency [17]

CCN(CC)C(=O)c1ccc(O)c(OC)c1
inactive: Potency [1] | Potency [2] | Potency [3] | max response [19] 1.73% | Potency [5] | Potency [6] | Potency [7] | Potency [8] | Potency [9] | outcome [10] | Potency [11] | Potency [12] | Potency [13] | Potency [14] | outcome [15] | Potency [20] | Potency [16] | Potency [18]

C#CC(O)C(CC)CCCC (centres undefined)
inactive: Potency [1] | Potency [2] | Potency [3] | max response [19] 11.7% | Potency [5] | Potency [6] | Potency [7] | Potency [8] | Potency [9] | outcome [10] | Potency [11] | Potency [12] | Potency [13] | outcome [15] | Potency [20] | Potency [16] | Potency [17] | Potency [18]

NC(CS)C(=O)O (centres undefined)
inactive: Potency [1] | Potency [2] | Potency [3] | max response [19] 1.35% | Potency [5] | Potency [6] | Potency [7] | Potency [8] | Potency [9] | outcome [10] | Potency [11] | Potency [12] | Potency [13] | Potency [14] | outcome [15] | Potency [20] | Potency [16] | Potency [17] | Potency [18]

CCCCc1ccc(N)cc1
inactive: Potency [1] | Potency [2] | Potency [3] | outcome [4] | Potency [5] | Potency [6] | Potency [8] | Potency [9] | outcome [10] | Potency [11] | Potency [12] | Potency [13] | Potency [14] | outcome [15] | Potency [16] | Potency [17] | Potency [18]

Cc1ccc(N)cc1[N+](=O)[O-]
inactive: Potency [1] | Potency [2] | Potency [3] | max response [19] -16.8% | Potency [5] | Potency [6] | Potency [7] | Potency [8] | Potency [9] | outcome [10] | Potency [11] | Potency [13] | Potency [14] | outcome [15] | Potency [20] | Potency [16] | Potency [17] | Potency [18]

COC(=O)c1ccc(C(=O)OC)c(C(=O)OC)c1
inactive: Potency [1] | Potency [2] | Potency [3] | outcome [4] | Potency [5] | Potency [6] | Potency [7] | outcome [10] | Potency [11] | Potency [12] | Potency [14] | outcome [15] | Potency [20] | Potency [16] | Potency [17] | Potency [18]

CCCCCN(CCCCC)C(=O)C(CCC(=O)O)NC(=O)c1ccc(Cl)c(Cl)c1 (centres undefined)
inactive: Potency [1] | Potency [2] | Potency [3] | max response [19] -6.43% | Potency [5] | Potency [6] | Potency [7] | Potency [8] | Potency [9] | Potency [11] | Potency [12] | Potency [13] | Potency [14] | outcome [15] | Potency [20] | Potency [16] | Potency [17] | Potency [18]
